# Compound activity: PubChem, several laboratories
# NALP1 yeast inh – inhibitors of NALP1 inflammasome in yeast | inhibition, % at 10 µM | actives 0.61% (n = 280,000) | AID 2071 | S. cerevisiae NALP1/ASC/caspase-1 growth, X-gal OD620, 72 h; in the data active = inhibition mostly above about 24%, no sharp cut-off; inactive = mostly below about 32%
# NALP3 yeast inh – inhibitors of NALP3 inflammasome in yeast. Yeast reconstituted NLRP3/ASC/caspase-1, beta-gal luminescence, 24 h. inhibition, % at 10 µM. actives 0.39% (n = 330,000). AID 2825;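 active = inhibition of 50% or more; inactive = inhibition below 50%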;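 note: plate controls were induced DMSO wells for no effect and uninduced yeast grown without galactose for full effect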
# tim10-1 inh – tim10-1 yeast growth inhibition; S. cerevisiae tim10-1 ts strain growth, BacTiter-Glo, 24 h; inhibition, % at 20 µM; actives 2.2% (n = 330,000);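 active = inhibition of at least 40%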;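 note: mutant grown at 25 °C; 0% = DMSO wells with yeast and 100% = wells holding no yeast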
# tim23-1 inh – growth inhibitors of tim23-1 mutant yeast. inhibition, % at 20 µM. S. cerevisiae tim23-1 growth, BacTiter-Glo luminescence, 24 h. actives 1.3% (n = 330,000);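 active = growth inhibition of the mutant yeast at or above 50%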;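 note: temperature-sensitive mutant grown at 25 °C; plate controls were DMSO-treated mutant yeast for no effect and medium wells lacking yeast for full effect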
# SKKanGAS inh – blocks kanamycin growth of S. pyogenes SKKanGAS strain; BacTiter-Glo, 6 h; inhibition, % at 7.5 µM; actives 1.3% (n = 300,000);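 active = mean replicate score, as percent of positive control median, at least 50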;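 note: strain carries kanamycin resistance gene driven by streptokinase promoter and grows in 40 µg/ml kanamycin; loss of luminescence reflects streptokinase promoter inhibition or plain growth inhibition; 0% = median of DMSO wells and 100% = positive control at its reference dose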
# TIM10 inh – TIM10 yeast growth inhibition; S. cerevisiae TIM10 strain growth, BacTiter-Glo luminescence, 24 h; inhibition, % at 10 µM; actives 1.4% (n = 330,000);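 active = inhibition of 40% or more at the single tested concentration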;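 note: wild-type TIM10 isogenic control strain grown at permissive 25 °C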
# tim10-1 confirm – confirmation of tim10-1 mutant yeast growth inhibitors; shares compounds with tim10-1 inh; S. cerevisiae tim10-1 ts strain growth, BacTiter-Glo, 24 h; inhibition, % at 20 µM; actives 56% (n = 7,400); AID 463213;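 active = inhibition of yeast growth at or above a set limit in either of two repeat tests at 20 µM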;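 note: tim10-1 mutant grown at permissive 25 °C to find synthetic lethal compounds; 0% = DMSO yeast wells and 100% = medium wells without yeast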
# TIM10 conf – TIM10 yeast growth inhibition, confirmed; shares compounds with TIM10 inh; S. cerevisiae tim10 strain growth, BacTiter-Glo luminescence, 24 h; inhibition, % at 10 µM; actives 63% (n = 4,600);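 active = inhibition of yeast growth at or above a set limit in either of two replicates at 10 µM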;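 note: this counterscreen used the strain with wild-type TIM10; 0% = yeast with DMSO and 100% = medium wells lacking yeast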
# tim23-1 conf – tim23-1 yeast growth inhibition, confirmed | AID 463218 | shares compounds with tim23-1 inh | inhibition, % at 20 µM | actives 83% (n = 4,400) | S. cerevisiae tim23-1 growth, BacTiter-Glo luminescence, 24 h;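 active = inhibition above about 39% in either of two replicate wells at 20 µM, limit read from the data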;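 note: temperature-sensitive tim23-1 mutant grown at 25 °C; 0% = DMSO wells with yeast and 100% = medium wells without yeast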
# The depositor's hits bear a star; nt = not tested or not shown. Most compounds without a hit are left out; they make up all but 4.9% or so of the library.
SMILES,NALP1 yeast inh,NALP3 yeast inh,tim10-1 inh,tim23-1 inh,SKKanGAS inh,TIM10 inh,tim10-1 confirm,TIM10 conf,tim23-1 conf
Cc1ccccc1NC(NC(=O)c1cccs1)C(Cl)(Cl)Cl (configuration not stated),14,-1,43*,31,40,47*,49*,51*,nt
O=CN1CCCN(C(=O)CC2C(=O)NCCN2Cc2cccc(Oc3ccccc3)c2)CC1 (configuration not stated),-6,1,1,11,-1,6,nt,nt,nt
CNc1nc(-c2ccccc2)cc(C)c1S(C)(=O)=O,-3,24,6,15,-1,-9,nt,nt,nt
COc1ccc(/C=C/c2nc3ccccc3n2Cc2ccccc2OC)cc1,23,-6,32,27,25,22,nt,nt,nt
CCO/N=C(\N)c1[nH]ncc1Br,24,17,8,9,0,9,nt,nt,nt
CCC(C(=O)O/N=C(\N)c1ccc(C)cc1)c1ccccc1 (configuration not stated),-14,1,69*,54*,-2,64*,61*,-15,68*
Cc1cccc(NC(=O)c2nc[nH]c2C(=O)NCCCCCNC(=O)OC(C)(C)C)c1,nt,12,16,21,nt,15,nt,nt,nt
Cc1cc(C)nc(N/N=C/c2sccc2C)n1,17,6,4,6,0,-11,nt,nt,nt
COc1ccc2[nH]c3c4c(ccc3c2c1)C(=O)C=CC4=O,12,38,62*,76*,nt,79*,77*,99*,-23
COc1ccccc1C(=O)NC(C(=O)NCCc1nc2ccccc2[nH]1)=C(C)C,13,10,3,5,1,-2,nt,nt,nt
O=C(/C=C\c1cccs1)c1c(O)ccc2ccc(=O)oc12,33,47,75*,78*,13,75*,81*,75*,69*
Cc1ccc2c(c1)/C(=C/c1ccc(F)cc1)C(=O)N2,-4,41,59*,62*,-15,66*,71*,77*,50*
COc1ccc(CN(CC(=O)NC(C)C)C(=O)CCC(=O)Nc2nccs2)cc1,5,24,7,15,0,-10,nt,nt,nt
CCc1ccc2cccc3c2c1N=CN3C,nt,27,12,16,5,4,nt,nt,nt
COc1ccc(Cl)cc1C(=O)O/N=C(\N)c1ccncc1,-14,7,13,6,-3,3,nt,nt,nt
O=c1oc(-c2ccccc2Cl)nc2ccsc12,-4,10,44*,70*,1,34,35*,nt,60*
COc1cc(/C=C/C(=O)N2CCC=CC2=O)cc(OC)c1OC,nt,6,58*,59*,nt,57*,40*,45*,54*
COc1cc(CNCCO)cc(Br)c1OCc1ccccc1Cl,25,20,29,7,2,14,nt,nt,nt
CC(C)OCCCNC(=O)c1ccccc1NC(=O)C1=CSCCO1,10,14,35,23,-12,1,nt,nt,nt
O=[N+]([O-])c1ccc(O)c(Nc2c([N+](=O)[O-])ccc3nonc23)c1,4,29,16,14,17,10,nt,nt,nt
N#Cc1c(N2CCCC2)nc(N)c2c(N)nc(N3CCCC3)cc12,16,-6,60*,81*,5,43*,54*,31*,89*
CCN(CC(=O)Nc1ccc2c(c1)OCCO2)C(=O)c1ccc(CS(C)(=O)=O)cc1,nt,8,-8,-5,nt,-2,nt,nt,nt
N#C/C(=C\c1cccc([N+](=O)[O-])c1)C(=O)NCC1CCCO1 (configuration not stated),-2,0,57*,77*,-6,57*,52*,45*,72*
Cc1ccc2oc(=O)c3cc(C(=O)Nc4cc(-c5cccc(F)c5)no4)sc3c2c1,33,12,-7,-5,-2,7,nt,nt,nt
O=C1C(=O)c2c(C(=O)c3ccccc3)coc2-c2ccccc21,11,1,93*,71*,19,74*,91*,81*,65*
SMILES,NALP1 yeast inh,NALP3 yeast inh,tim10-1 inh,tim23-1 inh,SKKanGAS inh,TIM10 inh,tim10-1 confirm,TIM10 conf,tim23-1 conf
Cc1ccc(-c2cc(-c3cccc(F)c3)n[nH]2)c(O)c1,6,25,58*,59*,52*,48*,51*,-5,21
O=c1nc(-c2ccccc2)c2cc(SC(F)F)ccc2[nH]1,-39,18,14,8,7,0,nt,nt,nt
CCOC(=O)Cc1csc(NC(=S)NC(=O)CC(C)C)n1,26,-47,50*,55*,-10,42*,47*,39*,56*
O=[N+]([O-])c1ccc(/C=N/NC(=S)Nc2ccccc2F)o1,-2,3,56*,55*,14,43*,47*,-6,58*
CCNC(=S)N/N=C/c1ccc(-c2ccccc2)o1,10,14,44*,53*,-9,28,33*,nt,36
CC[n+]1c(/C=C/c2c[nH]c3ccccc23)ccc2cc(C)ccc21,-4,33,67*,27,nt,59*,70*,38*,nt
COc1ccc(Cl)cc1NC(=O)C1CC(c2c(F)cccc2Cl)=NO1 (configuration not stated),10,20,80*,65*,36,65*,76*,72*,85*
O=C(OC1CCCCC1=O)c1cccc(S(=O)(=O)N2CCOCC2)c1 (configuration not stated),nt,19,-9,5,-4,9,nt,nt,nt
COc1ccc2c(c1)C(C)(CCN)C(=O)N2C (configuration not stated),nt,12,-7,-4,0,-11,nt,nt,nt
O=C(CC1CC2CCC1C2)OCC(=O)c1c[nH]c2ccccc12 (configuration not stated),1,17,42*,52*,-6,35,26,nt,68*
Cc1ccc(NS(=O)(=O)c2cccc(C(=O)N/N=C/c3ccc4c(c3)OCCO4)c2)c(C)c1,32,9,13,0,23,7,nt,nt,nt
O=C(/C=C/c1cccc(Cl)c1)c1ccc([N+](=O)[O-])o1,nt,43,94*,95*,63*,96*,96*,99*,99*
CCCOc1ccccc1/C=C(\C#N)C(=O)Nc1cccc(C)n1,0,9,49*,56*,-2,37,45*,nt,57*
Cc1cc(C)nc(S/C=C/C(=O)c2ccc(F)cc2)n1,13,43,41*,56*,4,48*,28,39*,46*
CC(C)C1N=C(c2ccc3c(c2)OCO3)CC(c2ccccc2O)N1 (configuration not stated),18,13,16,15,3,19,nt,nt,nt
